Assay results taken from paper PMC5540273 (PLoS ONE, 2017).
“And” between values parts separate entries of the source, which are not always exact repeats. Identical values can stand only once. Like-named read-outs stand apart in the source and are kept apart here.

Experiments:
[1] = test system: T1, MST1; conditions: concentration: 1 μM, replicates: in singlicate, n = 1
T1 construct: gene STK4

[2] = test system: T2, MST2; conditions: concentration: 1 μM, replicates: in singlicate; n = 1
T2 construct: gene STK3

[3] = test system: T3, MST3; conditions: concentration: 1 μM, replicates: in singlicate, n = 1
T3 construct: gene STK24

[4] = test system: MST4; conditions: concentration: 1 μM, replicates: in singlicate, n = 1
[5] = test system: MTOR; conditions: concentration: 1 μM, replicates: in singlicate, n = 1
[6] = test system: MUSK; conditions: concentration: 1 μM, replicates: in singlicate, n = 1
[7] = test system: MYLK2; conditions: concentration: 1 μM, replicates: in singlicate, n = 1
[8] = test system: MYLK4; conditions: concentration: 1 μM, replicates: in singlicate, n = 1
[9] = test system: MYLK; conditions: concentration: 1 μM, replicates: in singlicate, n = 1
[10] = test system: MYO3A; conditions: concentration: 1 μM, replicates: in singlicate, n = 1
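Further: KINOMEscan kinase panel screen.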

| Structure (SMILES) | %Inh [1] | %Inh [2] | %Inh [3] | %Inh [4] | %Inh [5] | %Inh [6] | %Inh [7] | %Inh [8] | %Inh [9] | %Inh [10] | %Inh ([1]; 1 µM) | %Inh ([3]; 1 µM) | %Inh ([4]; 1 µM) | %Inh ([5]; 1 µM) | %Inh ([6]; 1 µM) | %Inh ([7]; 1 µM) | %Inh ([8]; 1 µM) | %Inh ([9]; 1 µM) | %Inh ([10]; 1 µM) |
| --- | --- | --- | --- | --- | --- | --- | --- | --- | --- | --- | --- | --- | --- | --- | --- | --- | --- | --- | --- |
| [2H]C([2H])(c1cccc(C(F)(F)F)c1C)n1ccn2c(=O)nc(N3CCOCC3)cc12 [GSK2336394] | 2% | 0% | 11% | 0% | 18% | 8% | 0% | 0% | 12% | 4% |  |  |  |  |  |  |  |  |  |
| O=C(Nc1cccc(-c2nn3ncccc3c2-c2ccnc(Nc3cccc(C(F)(F)F)c3)n2)c1)c1c(F)cccc1F [GSK299495] | 9% | 23% | 0% | 0% | 17% | 26% | 0% | 0% | 11% | 41% |  |  |  |  |  |  |  |  |  |
| COc1ccc(S(=O)(=O)NC2CCN(c3cc(C)nc(Nc4cccc(C#N)c4)n3)CC2)cc1.O=C(O)C(F)(F)F [GSK1653539] | 0% | 0% | 13% | 0% | 28% | 0% | 0% | 0% | 3% | 17% |  |  |  |  |  |  |  |  |  |
| c1ccc(-c2n[nH]cc2-c2ccnc3ccccc23)nc1 [GW271431] | 5% | 13% | 2% | 0% | 9% | 15% | 12% | 24% | 20% | 31% |  |  |  |  |  |  |  |  |  |
| NS(=O)(=O)c1cccc(-c2ccc3ncc(N4CCOCC4)nc3c2)c1 [GSK1535721] | 0% | 0% | 0% | 0% | 9% | 0% | 0% | 12% | 2% | 15% |  |  |  |  |  |  |  |  |  |
| O=c1cc(N2CCOCC2)nc2n(Cc3cccc4ccccc34)ccn12 [GSK2333389] | 0% | 9% | 0% | 0% | 0% | 0% | 0% | 0% | 0% | 0% |  |  |  |  |  |  |  |  |  |
| COc1ccc(Nc2nccc(N3CCC(NC(=O)Nc4cc(C)ccc4C)C3)n2)cc1 (stereo not drawn) [GSK1379741] | 0% | 1% | 0% | 0% | 11% | 0% | 0% | 0% | 0% | 0% |  |  |  |  |  |  |  |  |  |
| NCC(NC(=O)c1cc(-c2cn[nH]c2)c(-c2ccnc3[nH]ccc23)s1)c1ccccc1.O=C(O)C(F)(F)F.O=C(O)C(F)(F)F (stereo not drawn) [GSK1325775] | 0% | 12% | 1% | 45% | 5% | 0% | 45% | 100% | 63% | 32% |  |  |  |  |  |  |  |  |  |
| O=c1cc(N2CCOCC2)nc2n(Cc3cccc(C(F)(F)F)c3)ccn12 [GSK2297543] | 10% | 0% | 9% | 0% | 4% | 3% | 0% | 2% | 18% | 19% |  |  |  |  |  |  |  |  |  |
| Cc1c(Cn2c(C)nn3c(=O)cc(N4CCOC(C)C4)nc23)cccc1C(F)(F)F (stereo not drawn) [GSK2344444] | 0% | 0% | 2% | 0% | 28% | 0% | 8% | 1% | 0% | 7% |  |  |  |  |  |  |  |  |  |
| Cc1nnc(-c2ccc3occ(-c4ccc(C(C)O)cc4)c3c2)o1 (stereo not drawn) | 0% | 0% | 0% | 0% | 0% | 4% | 14% | 4% | 26% | 0% |  |  |  |  |  |  |  |  |  |
| Nc1nc(-c2ccc3c(N)n[nH]c3c2)cc(N2CCCC2)n1 [GSK2227430] | 0% | 0% | 0% | 0% | 0% | 0% | 0% | 2% | 9% | 0% |  |  |  |  |  |  |  |  |  |
| CC(C)Oc1ccc2c(-c3ccnc(Nc4ccc(N5CCN(C)CC5)cc4)n3)cnn2n1 [GW696155] | 0% | 0% | 59% | 16% | 27% | 42% | 61% | 99.6% | 17% | 30% |  |  |  |  |  |  |  |  |  |
| COc1cc(Nc2nccc(N3CCC(NC(=O)c4cccc(NC(C)=O)c4)C3)n2)cc(OC)c1OC (stereo not drawn) [GSK1379754] | 12% | 7% | 0% | 0% | 7% | 12% | 17% | 2% | 14% | 5% |  |  |  |  |  |  |  |  |  |
| C[C@@H](Oc1cc(-n2cnc3ccc(NC(=O)NC(C)(C)C)cc32)sc1C(N)=O)c1ccccc1Cl [GSK346294] | 12% | 0% | 13% | 0% | 31% | 6% | 0% | 1% | 23% | 35% |  |  |  |  |  |  |  |  |  |
| O=C(NCCNc1ccnc(Nc2ccc(F)cc2)n1)c1cc2ccccc2s1 [GSK1379874] | 0% | 0% | 0% | 0% | 8% | 0% | 0% | 0% | 15% | 0% |  |  |  |  |  |  |  |  |  |
| Cc1cccc(-c2nc(-c3ccc(S(C)(=O)=O)cc3)sc2-c2ccncc2)c1 | 5% | 0% | 5% | 0% | 0% | 0% | 0% | 0% | 6% | 7% |  |  |  |  |  |  |  |  |  |

| Structure (SMILES) | %Inh [1] | %Inh [2] | %Inh [3] | %Inh [4] | %Inh [5] | %Inh [6] | %Inh [7] | %Inh [8] | %Inh [9] | %Inh [10] | %Inh ([1]; 1 µM) | %Inh ([3]; 1 µM) | %Inh ([4]; 1 µM) | %Inh ([5]; 1 µM) | %Inh ([6]; 1 µM) | %Inh ([7]; 1 µM) | %Inh ([8]; 1 µM) | %Inh ([9]; 1 µM) | %Inh ([10]; 1 µM) |
| --- | --- | --- | --- | --- | --- | --- | --- | --- | --- | --- | --- | --- | --- | --- | --- | --- | --- | --- | --- |
| CNc1ncnc2[nH]ncc12 [SKF-18355] | 36% | 0% | 0% | 0% | 17% | 14% | 3% | 5% | 0% | 0% |  |  |  |  |  |  |  |  |  |
| Cc1ccc(C(=O)NCC(N)=O)cc1-n1c(C)cc(OCc2ccc(F)cc2F)c(Br)c1=O | 13% | 4% | 26% | 0% | 0% | 0% | 12% | 14% | 7% | 14% |  |  |  |  |  |  |  |  |  |
| NS(=O)(=O)c1cccc(-c2ccc3nccc(-c4cccc(S(N)(=O)=O)c4)c3c2)c1 [GW867253] | 11% | 0% | 5% | 0% | 32% | 10% | 0% | 2% | 0% | 0% |  |  |  |  |  |  |  |  |  |
| CN1c2ccc(CNc3ccc(F)cc3)cc2-c2c(cnn2C)S1(=O)=O | 0% | 0% | 0% | 0% | 24% | 0% | 0% | 0% | 4% | 0% |  |  |  |  |  |  |  |  |  |
| O=C(Nc1n[nH]c2cc(-c3cccc(F)c3)ccc12)C1CC1 [SB-735464] | 11% | 0% | 17% | 17% | 0% | 0% | 77% | 6% | 2% | 3% |  |  |  |  |  |  |  |  |  |
| O=C1NC(=O)C(N2CCc3ccccc32)=C1c1cccc(Cl)c1 [SB-408010] | 0% | 63% | 4% | 0% | 0% | 0% | 0% | 0% | 8% | 9% |  |  |  |  |  |  |  |  |  |
| COc1ccc(CNC(=O)NC2CCN(c3ccnc(Nc4ccc(OC)cc4)n3)C2)cc1 (stereo not drawn) [GSK1379727] | 0% | 0% | 0% | 0% | 13% | 7% | 8% | 0% | 22% | 18% |  |  |  |  |  |  |  |  |  |
| O=c1cc(N2CCOCC2)nc2n(Cc3cccc(F)c3)ccn12 [GSK2297430] | 23% | 0% | 3% | 0% | 52% | 3% | 0% | 0% | 4% | 0% |  |  |  |  |  |  |  |  |  |
| Nc1nccc(-c2c(-c3ccc(F)cc3)ncn2C2CCN(CC(F)(F)F)CC2)n1 [SB-236560] | 96.9% | 0% | 0% | 0% | 0% | 22% | 0% | 0% | 1% | 0% |  |  |  |  |  |  |  |  |  |
| Cc1c2ccc(N(C)c3ccnc(Nc4cccc(S(N)(=O)=O)c4)n3)cc2nn1Cc1ccccc1.Cl.Cl [GW787226] | 32% | 13% | 0% | 0% | 0% | 33% | 0% | 0% | 0% | 0% |  |  |  |  |  |  |  |  |  |
| O=C(c1ccc(-c2cc(-c3c[nH]nc3-c3ccccn3)ccn2)cc1)N1CCOCC1 [GW812171] | 4% | 0% | 0% | 0% | 17% | 0% | 0% | 26% | 0% | 6% |  |  |  |  |  |  |  |  |  |
| CCc1nc(-c2cccc(C)c2)c(-c2ccnc(NCc3ccccc3)c2)s1 | 4% | 0% | 4% | 0% | 12% | 12% | 0% | 0% | 0% | 0% |  |  |  |  |  |  |  |  |  |
| Fc1ccc(-c2ncn(CCCN3CCOCC3)c2-c2ccccn2)cc1 [SB-211742] | 2% | 32% | 9% | 0% | 27% | 0% | 3% | 0% | 0% | 0% |  |  |  |  |  |  |  |  |  |
| NCCNS(=O)(=O)c1ccc(-c2ccnc3[nH]ccc23)cc1 [GSK977617] |  | 0% |  |  |  |  |  |  |  |  | 26% and 0% | 27% and 17% | 13% and 0% | 29% and 12% | 30% and 35% | 75% and 42% | 99.9% and 99.7% | 74% and 59% | 37% and 16% |
| Fc1ccc(-c2ncn(CCCN3CCOCC3)c2-c2cccnc2)cc1 [SB-211743] | 12% | 40% | 0% | 0% | 0% | 20% | 1% | 0% | 0% | 0% |  |  |  |  |  |  |  |  |  |
| CC(C)(C)n1cnc2c(N)ncnc21 [SKF-97359] | 9% | 0% | 44% | 0% | 6% | 0% | 0% | 0% | 27% | 0% |  |  |  |  |  |  |  |  |  |
